This passage reports growth results from PubChem BioAssay (NCI).

Molecules are shown by their SMILES. Compounds without any hit were thinned out: in the full panel of roughly 83,000, 20% have a hit.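 Note: values are percent growth. 100 is the growth of untreated cells, values between 100 and 0 indicate rising inhibition; between -100 and 0 indicates cell death.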 Values without a mark were called inactive. Active and inactive are the calls of the source. How the source made its calls: active means growth percent below 10; inactive means the rest.

What all share (experiment): NCI-60 one-dose screen, 48 h (100 = growth as untreated, 0 = no growth, -100 = all killed)
Conditions in all cases: 10 µM unless noted

The test system of assay [1] is SR leukemia.
In assay [2] the test system is RPMI-8226 leukemia.
Assay [3] has as its system OVCAR-8 ovarian.
Assay [4] relates to OVCAR-5 ovarian.
In assay [5] the test system is OVCAR-4 ovarian.
The subject of assay [6] is SK-OV-3 ovarian.
Assay [7] concerns IGROV1 ovarian.
Assay [8] deals with OVCAR-3 ovarian.
In assay [9] the test system is HS 578T breast.
In assay [10] the test system is NCI/ADR-RES ovarian.

In the case of `C=CCC(O)C=C` (stereo not given), the growth in [1] is 84.4%; in [2], 105%; in [3], 101%; in assay [4], 108%; in assay [5], 106%; in assay [6], 94%. The growth was 103% in assay [7], 108% in assay [8], 101% in assay [9] and 103% in [10].

In the case of `NNC(=O)c1ccccc1N`, the growth in assay [1] was 156%; in assay [2], 88.9%; in [3] it was 107%; in [4], 89.8%; in assay [5], 106%; in assay [6], 114%. Also, the growth in [7] is 127%; in assay [8] it was 124%; in assay [9], 117%; in [10], 105%.

Consider `CCCc1cccc(CCC)c1NC(=O)Nc1cc(Cl)cc(Cl)c1`, for which the growth was 108% in assay [1]; 96.7% in assay [2]; 101% in [3]; 104% in assay [4]; 95.3% in assay [5]; 101% in assay [6]. In addition, the growth in assay [7] was 108%; in assay [8], 103%; in assay [9], 98.2%; in assay [10], 110%.

With `Cc1ccc(S(=O)(=O)Oc2ccc3sc4c(CO)ccc(NCCN(C)C)c4c(=O)c3c2)cc1`, the growth in assay [1] is -38.8% [100 µM] (active); in assay [2], -43.4% [100 µM] (active); in assay [3] it was -73.3% [100 µM] (active); in [4], -93.2% [100 µM] (active); in assay [5] it was -97.9% [100 µM] (active); in [6], -85.1% [100 µM] (active). Also, the growth in assay [7] is -74.1% [100 µM] (active); in assay [8], -79.3% [100 µM] (active); in [9] it was -44.2% [100 µM] (active); in assay [10] it was -58% [100 µM] (active).

With `COCC(N)=O`, the growth in assay [1] is 98.3%; in assay [2], 103%; in assay [3] it was 108%; in [4] it was 101%; in assay [5] it was 120%; in [6] it was 105%. Moreover, the growth is 114% in assay [7], 106% in assay [8], 103% in assay [9] and 111% in assay [10].

For `O=C(NCCc1ccccc1)/C(=C\c1ccc(Cl)cc1Cl)NC(=O)c1ccccc1`, the growth in assay [1] is 87.6%; in assay [2], 92%; in assay [3] it was 95.3%; in [4], 101%; in assay [5], 98.7%; in assay [6], 97.6%. Also, the growth in assay [7] is 96.3%; in [8], 94.1%; in assay [9], 96.4%; in assay [10], 91.8%.

As to `CC(=O)Oc1c(Cl)cccc1-c1ccccc1`, the growth was 99.9% in assay [1]; 99.3% in [2]; 100% in assay [3]; 108% in assay [4]; 110% in assay [5]; 104% in [6]. In addition, the growth was 102% in assay [7], 103% in [8], 90.7% in assay [9] and 97.3% in assay [10].

With `Clc1ccc(/C=C/c2ccccn2)cc1`, the growth in assay [1] is 98.2%; in assay [2] it was 45.5%; in [3], 105%; in [4] it was 112%; in assay [5], 62.3%; in [6], 104%. Besides, the growth in assay [7] was 87.2%; in assay [8], 98.4%; in [10], 98.8%.

`CCOC(=O)C(C#N)=C1CCN(C)CC1`: the growth in [1] is 79.9%; in assay [2], 102%; in assay [3], 93%; in [4], 111%; in [5], 119%; in assay [6], 118%. Also, the growth in assay [7] was 96.9%; in assay [8] it was 117%; in assay [10] it was 115%.

Turning to `Nc1cc2c(cc1Cl)C(=O)c1ccccc1C2=O`, the growth is 59.8% in [1]; 51.1% in assay [2]; 21.7% in assay [3]; 58.5% in assay [4]; 9.39% (active) in assay [5]; 39.1% in [6]. The growth was 35.5% in [7], 62.3% in [8] and 24.1% in assay [10].

For the compound `O=C1CSc2ccccc2N1`, the growth was 105% in assay [1]; 95.2% in assay [2]; 94.9% in [3]; 116% in [4]; 98.9% in assay [5]; 112% in assay [6]. For the same compound, the figures for the growth in assay [7], in [8] and in [10] were 105%, 115% and 98.8%, respectively.

Take `CS(=O)CC(=N\O)/C(CS(C)=O)=N\O` (stereo not given): the growth in [1] was 99.8%; in assay [2], 100%; in assay [3], 95.5%; in assay [4], 103%; in [5] it was 103%; in assay [6], 103%. Also, the growth in [7] was 109%; in [8], 108%; in assay [9], 106%; in [10], 108%.

In the case of `NC(CO)(CO)c1ccccc1`, the growth in assay [1] is 96.7%; in [2], 94.2%; in assay [3], 103%; in [4] it was 101%; in assay [5] it was 104%; in assay [6], 105%. The growth is 104% in assay [7], 97.5% in assay [8], 95.5% in [9] and 111% in assay [10].

For the compound `Cc1ccc([N+](=O)[O-])c(C)n1`, the growth is 106% in assay [1]; 99.4% in assay [2]; 98.4% in assay [3]; 83.5% in [4]; 99.1% in [5]; 106% in assay [6]. The figures for the growth in assay [7], in assay [8] and in [10] were 95%, 107% and 115%, respectively.
